# Measurements published in PubChem BioAssay AID1159580 (chemical genetic matrix, 2015).
# “And” between values parts separate entries of the source, which are not always exact repeats. Identical values can stand only once. About 2,000 (36%) of roughly 5,500 compounds were called active. About 18% were inconclusive and are not listed. The list shows a part of the results. A number with no mark means an inactive call. Rule as the data show it: active = normalized growth mostly below about 0.91 (no sharp cut-off); inconclusive = no clear call, values can overlap the other calls; inactive = mostly above about 0.92.
# Assay: chemical genetic growth profiling, strain panel (AID 1159580);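 also: tested at 20 µM; growth read once vehicle control cultures reached saturation at 30 °C; 1 = growth at the plate median or of vehicle wells; lower values mean less growth of the strain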
# Conditions: S. cerevisiae deletion strains, growth OD
# [1] = locus YAL040C, strain CLN3, hits give low values
# [2] = locus YCL061C, strain MRC1 (second series), hits give low values
# [3] = locus YDR363W, strain ESC2, hits give low values
# [4] = locus YER002W, strain NOP16, hits give low values
# [5] = locus YGR229C, strain SMI1, hits give low values
# [6] = locus YMR263W, strain SAP30, hits give low values
# [7] = locus YNL175C, strain NOP13, hits give low values
# [8] = locus YNL197C, strain WHI3, hits give low values
# [9] = locus YNL224C, strain SQS1, hits give low values
# [10] = locus YOR083W, strain WHI5 (second series), hits give low values
# [11] = locus YPL241C, strain CIN2, hits give low values
structure (smiles),measurement,setting,value
NN=C(N)N,normalized growth,"locus YAL013W, strain DEP1, hits give low values",1.03 and 1.01
same,normalized growth,[1],0.987 and 0.992
same,normalized growth,[2],1
same,normalized growth,[3],1.03
same,normalized growth,[4],1.03 and 0.995
same,normalized growth,[5],1.03
same,normalized growth,[6],1.01
same,normalized growth,"locus YNL153C, strain GIM3, hits give low values",1.01
same,normalized growth,[7],1.02 and 1.01
same,normalized growth,[8],1.01
same,normalized growth,[9],0.993 and 1.03
same,normalized growth,[10],1.02 and 1.01
same,normalized growth,[11],1.01
CCN(CC)c1ncnc2c1ncn2[C@@H]1O[C@H](COP(=O)(O)OP(=O)(O)C(Br)(Br)P(=O)(O)O)[C@@H](O)[C@H]1O,normalized growth,[1],1.05
same,normalized growth,[2],1
same,normalized growth,[3],0.937
same,normalized growth,[4],1
same,normalized growth,[5],0.992
same,normalized growth,[6],0.991
same,normalized growth,"locus YNL128W, strain TEP1, hits give low values",1
same,normalized growth,[7],0.992
same,normalized growth,[8],0.977
same,normalized growth,[9],0.971
same,normalized growth,"locus YNL322C, strain KRE1, hits give low values",0.995
same,normalized growth,[10],0.979
same,normalized growth,[11],1.01
O=C(NCC1COc2ccccc2O1)c1ccc(Cl)cc1 (configuration not stated),normalized growth,"locus YAR019C, strain CDC15, hits give low values",0.956
same,normalized growth,"locus YBL105C, strain PKC1, hits give low values",0.952
same,normalized growth,"locus YBR135W, strain CKS1, hits give low values",0.935
same,normalized growth,"locus YBR136W, strain MEC1, hits give low values",0.957
same,normalized growth,"locus YBR160W, strain CDC28, hits give low values",0.959
same,normalized growth,"locus YDL017W, strain CDC7, hits give low values",0.944
same,normalized growth,"locus YDL028C, strain MPS1, hits give low values",0.951
same,normalized growth,"locus YDL101C, strain DUN1, hits give low values",0.98
same,normalized growth,"locus YDL108W, strain KIN28, hits give low values",0.951
same,normalized growth,"locus YDL132W, strain cdc53, hits give low values",0.936
same,normalized growth,"locus YDL214C, strain PRR2, hits give low values",0.837
same,normalized growth,"locus YDR052C, strain DBF4, hits give low values",0.973
same,normalized growth,"locus YDR054C, strain cdc34, hits give low values",0.933
same,normalized growth,"locus YDR226W, strain ADK1, hits give low values",0.949
same,normalized growth,"locus YDR477W, strain SNF1, hits give low values",0.734
same,normalized growth,"locus YER123W, strain YCK3, hits give low values",0.75
same,normalized growth,"locus YER133W, strain GLC7, hits give low values",0.463 (active)
same,normalized growth,"locus YFL009W, strain cdc4, hits give low values",0.942
same,normalized growth,"locus YFL029C, strain CAK1, hits give low values",0.933
same,normalized growth,"locus YFR003C, strain YPI1, hits give low values",0.956
same,normalized growth,"locus YFR019W, strain FAB1, hits give low values",0.745 (active)
same,normalized growth,"locus YFR028C, strain CDC14, hits give low values",0.942
same,normalized growth,"locus YGR040W, strain KSS1, hits give low values",0.692
same,normalized growth,"locus YGR052W, strain FMP48, hits give low values",0.899
same,normalized growth,"locus YGR092W, strain DBF2, hits give low values",0.753
same,normalized growth,"locus YHR030C, strain SLT2, hits give low values",0.638 (active)
same,normalized growth,"locus YHR079C, strain IRE1, hits give low values",0.759
same,normalized growth,"locus YHR082C, strain KSP1, hits give low values",0.88
same,normalized growth,"locus YHR205W, strain SCH9, hits give low values",0.901
same,normalized growth,"locus YIL147C, strain SLN1, hits give low values",0.929
same,normalized growth,"locus YJL095W, strain BCK1, hits give low values",0.586
same,normalized growth,"locus YJL128C, strain PBS2, hits give low values",0.948
same,normalized growth,"locus YJL157C, strain FAR1, hits give low values",0.84
same,normalized growth,"locus YJR016C, strain ILV3, hits give low values",0.936
same,normalized growth,"locus YJR066W, strain TOR1 (second series), hits give low values",0.561 (active)
same,normalized growth,"locus YJR066W, strain TOR1, hits give low values",0.714
same,normalized growth,"locus YKL048C, strain ELM1, hits give low values",0.895
same,normalized growth,"locus YKL067W, strain YNK1, hits give low values",0.842
same,normalized growth,"locus YKL101W, strain HSL1, hits give low values",0.92
same,normalized growth,"locus YKL193C, strain SDS22, hits give low values",0.933
same,normalized growth,"locus YKL203C, strain TOR2, hits give low values",0.708 (active)
same,normalized growth,"locus YLR113W, strain HOG1, hits give low values",0.935
same,normalized growth,"locus YLR133W, strain CKI1, hits give low values",0.88
same,normalized growth,"locus YLR403W, strain SFP1, hits give low values",0.699
same,normalized growth,"locus YML070W, strain DAK1, hits give low values",0.827
same,normalized growth,"locus YMR001C, strain CDC5, hits give low values",0.896
same,normalized growth,"locus YMR205C, strain PFK2 (second series), hits give low values",0.82
same,normalized growth,"locus YMR277W, strain FCP1, hits give low values",0.923
same,normalized growth,"locus YNL006W, strain LST8, hits give low values",0.929
same,normalized growth,"locus YNL020C, strain ARK1, hits give low values",0.86
same,normalized growth,"locus YNL161W, strain CBK1, hits give low values",0.958
same,normalized growth,"locus YNL183C, strain NPR1, hits give low values",0.796
same,normalized growth,"locus YNL207W, strain RIO2, hits give low values",0.91
same,normalized growth,"locus YNL222W, strain SSU72, hits give low values",0.948
same,normalized growth,"locus YNL307C, strain MCK1 (second series), hits give low values",0.872
same,normalized growth,"locus YOL078W, strain AVO1, hits give low values",0.93
same,normalized growth,"locus YOL136C, strain PFK27, hits give low values",0.802
same,normalized growth,"locus YOR061W, strain CKA2, hits give low values",0.886
same,normalized growth,"locus YOR119C, strain RIO1, hits give low values",0.723
same,normalized growth,"locus YOR231W, strain MKK1, hits give low values",0.771
same,normalized growth,"locus YOR329C, strain SCD5, hits give low values",0.938
same,normalized growth,"locus YPL031C, strain PHO85, hits give low values",0.662 (active)
same,normalized growth,"locus YPL153C, strain RAD53, hits give low values",0.649 (active)
same,normalized growth,"locus YPL204W, strain HRR25, hits give low values",0.682
same,normalized growth,"locus YPL209C, strain IPL1, hits give low values",0.952
same,normalized growth,"locus YPL256C, strain CLN2, hits give low values",0.867
same,normalized growth,"locus YPR025C, strain CCL1, hits give low values",0.951
same,normalized growth,"locus YPR106W, strain ISR1, hits give low values",0.968
same,normalized growth,"locus YPR111W, strain DBF20, hits give low values",0.962
same,normalized growth,"strain NNK1, hits give low values",0.958
same,normalized growth,"strain TSCII, hits give low values",0.92
